# Results published in the supplement of paper PMC12350171.
# Structures can show the parent of a compound that is named as a salt. Unmarked numbers belong to inactive results.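 The calls were made as follows: active = normalised median growth AUC below 0.1 of DMSO control; inactive = AUC 0.1 or higher.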
# Legend:
# Assay in all cases: growth AUC normalised to DMSO control (median) (fraction of control); higher = less growth inhibition, active = hit call of the paper
# Conditions in all cases: 20 µM
# [1] = system: P. vulgatus RND KO
# In short: (§1)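 Strains were passaged twice overnight without oxygen, then grown in mGAM in 96-well plates with each approved-drug library compound at 20 μM and 1% DMSO, starting at OD578 0.01. OD578 was read hourly for 24 h inside an anaerobic incubator. Curves were truncated at entry into stationary phase, and the trapezoidal-rule area under the curve was normalised to same-plate vehicle wells. The value is the median across three biological replicates.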
# [2] = system: P. vulgatus WT
# In short: as §1
# [3] = system: S. enterica typhimurium WT
# In short: as §1
# [4] = system: S. enterica typhimurium tolC KO
# In short: as §1
# 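Also: active when median AUC fell below 0.1.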
SMILES,growth AUC normalised to DMSO control [1],growth AUC normalised to DMSO control [2],growth AUC normalised to DMSO control [3],growth AUC normalised to DMSO control [4]
CCOC(=O)[C@H](CCc1ccccc1)N[C@@H](C)C(=O)N(CC(=O)O)C1Cc2ccccc2C1 [Delapril Hydrochloride],1,0.999,1,0.987
CC[C@H](C)[C@H](NC(=O)[C@H](Cc1ccc(O)cc1)NC(=O)[C@@H](NC(=O)[C@H](CCCN=C(N)N)NC(=O)[C@@H](N)CC(=O)O)C(C)C)C(=O)N[C@@H](Cc1cnc[nH]1)C(=O)N1CCC[C@H]1C(=O)N[C@@H](Cc1ccccc1)C(=O)O [Angiotensin II (Human) Trifluoroacetic acid salt],1.1,1.1,0.997,1.02
CC1(C)S[C@@H]2[C@H](NC(=O)C(C(=O)O)c3ccccc3)C(=O)N2[C@H]1C(=O)O (stereo partly specified) [Carbenicillin disodium salt],0.0099 (active),0.00958 (active),0.0868 (active),0.00344 (active)
Cn1c(=O)cc(N2CCC[C@@H](N)C2)n(Cc2ccccc2C#N)c1=O [Alogliptin benzoate],0.981,0.971,0.991,0.992
CC1CC(OC(=O)C(O)c2ccccc2)CC(C)(C)C1 (stereo unspecified) [Cyclandelate],0.983,0.975,1,0.903
COc1ccc(-c2ccc3cc(C(=O)O)ccc3c2)cc1C12CC3CC(CC(C3)C1)C2 [Adapalene],1.03,1,0.988,1.01
CCOCC(O)COc1ccc(NC(=O)CC[S+](C)C)cc1 (stereo unspecified) [Suplatast Tosylate],0.998,1.01,1,1
O=C1[C@H](CC[C@H](O)c2ccc(F)cc2)[C@@H](c2ccc(O)cc2)N1c1ccc(F)cc1 [Ezetimibe],0.901,0.918,1,0.828
Cn1cc(C(=O)[C@@H]2CCc3[nH]cnc3C2)c2ccccc21 [Ramosetron hydrochloride],0.999,0.997,0.995,0.975
N=C(N)Nc1ccc(C(=O)Oc2ccc3cc(C(=N)N)ccc3c2)cc1 [Nafamostat Mesylate],1.11,1.03,0.997,0.999
CC(C)Nc1ncccn1 [Isaxonine],0.976,0.953,0.999,1
CO/N=C1\CN(c2nc3c(cc2F)c(=O)c(C(=O)O)cn3C2CC2)CC1CN (stereo unspecified) [Gemifloxacin mesylate],0.0152 (active),0.0136 (active),0.0112 (active),0.0027 (active)
COc1cc(/C=C/C(=O)N2CCN(CC(=O)N3CCCC3)CC2)cc(OC)c1OC [Cinepazide maleate],1.04,1.08,1.01,1.01
O=C1CC[C@@H](C(=O)N2CSC[C@H]2C(=O)O)N1 [Pidotimod],0.991,0.993,1,0.991
CCOC(=O)c1ccc(C#Cc2ccc3c(c2)C(C)(C)CCS3)nc1 [Tazarotene],0.993,1.02,1,0.982
O=C(O)CNC(=O)c1ccccc1 [Hippuric acid],1.1,1.05,1.01,1.02
CCOC(=O)[C@H](CCc1ccccc1)N[C@@H](C)C(=O)N1C(=O)N(C)C[C@H]1C(=O)O [Imidapril hydrochloride],1.01,1,1.02,1
CC1=C(C(=O)O)N2C(=O)[C@@H](NC(=O)[C@H](N)c3ccccc3)[C@H]2SC1 [Cephalexin monohydrate],1.04,1.04,0.999,0.968
OC[C@H]1O[C@@H](c2ccc(Cl)c(Cc3ccc(O[C@H]4CCOC4)cc3)c2)[C@H](O)[C@@H](O)[C@@H]1O [Empagliflozin],1.02,1.04,1.01,0.992
COc1cc(C(=O)N2CCOCC2)cc(OC)c1OC [Trimetozine],1.01,1.01,0.996,0.991
COc1cccc2c1C(=O)c1c(O)c3c(c(O)c1C2=O)C[C@@](O)(C(=O)CO)C[C@@H]3O[C@H]1C[C@H](N)[C@@H](O)[C@H](C)O1 [Epirubicin hydrochloride],1.02,0.961,1,0.0212 (active)
CCN(CC)C(=O)c1cccnc1 [Nikethamide],0.992,1,1,1.01

SMILES,growth AUC normalised to DMSO control [1],growth AUC normalised to DMSO control [2],growth AUC normalised to DMSO control [3],growth AUC normalised to DMSO control [4]
N[C@@H]1CCCCN(c2c(F)cc3c(=O)c(C(=O)O)cn(C4CC4)c3c2Cl)C1 [Besifloxacin hydrochloride],0.0164 (active),0.0175 (active),0.00618 (active),0.00833 (active)
NC(=O)Cc1cccc(C(=O)c2ccccc2)c1N [Nepafenac],1.03,1.01,0.996,1.02
Cc1nc2ccccc2n1Cc1ccc(Cl)cc1 [Chlormidazole],0.974,0.95,0.951,0.833
CCCNC(C)(C)C(=O)Nc1ccccc1C [Quatacaine],1.01,1.03,1,0.975
O=C1c2cccc(O)c2C(=O)c2c(O)cccc21 [Danthron],0.689,0.525,0.991,0.369
CC(COc1ccccc1)NN (stereo unspecified) [Phenoxypropazine dihydrochloride],1.07,1.08,1.01,0.994
C[C@@H](NCCCc1cccc(C(F)(F)F)c1)c1cccc2ccccc12 [Cinacalcet hydrochloride],1.01,1.02,1.01,0.996
CNC(=O)OCc1cccc(COC(=O)NC)n1 [Pyricarbate],1.03,1.08,1.01,0.999
CC(=O)Oc1c(C)cccc1C(=O)O [Cresopirine],0.998,0.986,0.998,0.986
NC(N)=Nc1nc(CSCCN/C=N/S(=O)(=O)c2ccc(Br)cc2)cs1 [Ebrotidine],0.995,1.01,0.998,0.987
Cc1cccc(C)c1NC(=O)CC12CCCN1CCC2 [Pilsicainide Hydrochloride],1.05,1.09,1,1
O=C(CCCl)NCc1ccccc1 [Beclamide],0.972,0.966,1.01,0.974
CN1CC(O)c2cc(N=NC(N)=O)c(O)cc21 (stereo unspecified) [Carbazochrome],0.999,1.01,0.999,0.952
CC(C)c1ccc2oc3nc(N)c(C(=O)O)cc3c(=O)c2c1 [Amlexanox],1.02,1.01,0.996,0.971
CC(=O)c1cc2cccc(OCC(O)CNC(C)C)c2o1 (stereo unspecified) [Befunolol],1.03,1.06,1,1
CC=CC1=C(C(=O)O)N2C(=O)[C@@H](NC(=O)[C@H](N)c3ccc(O)cc3)[C@H]2SC1 [Cefprozil],1.45,1.42,1.01,0.983
CCN1CC(CCN2CCOCC2)C(c2ccccc2)(c2ccccc2)C1=O (stereo unspecified) [Doxapram hydrochloride],1.05,1.03,1.02,0.996
COc1cc2/c(=N/c3ccc(Br)cc3F)nc[nH]c2cc1OCC1CCN(C)CC1 [Vandetanib],1.1,1.08,1.02,1.01
CN1CCC[C@@H]1Cc1c[nH]c2ccc(CCS(=O)(=O)c3ccccc3)cc12 [Eletriptan],1.04,1.05,0.987,0.958
CN1CCC(=C2c3ccccc3CCc3cccnc32)CC1 [Azatadine maleate],0.998,0.987,1,0.993
N[C@H](Cc1ccccc1)C(=O)O [D-phenylalanine],0.996,0.985,0.995,1
CC[N+]1(CC)CCC(=C(c2ccccc2)c2ccccc2)C1C (stereo unspecified) [Prifinium Bromide],0.997,0.989,1,0.935
